Most compounds without a hit are left out; they make up all but 19% or so of the library.
DT40 TDP1 CPT – DT40-hTDP1 cell growth loss with CPT | 12% of 420,000 active | chicken DT40 Tdp1-/-;hTDP1 cells + 20 nM CPT, ATP luminescence, 48 h | AID 686979 | Potency, µM (series often up to 46.2 µM), for the others: top-dose activity change, negative = growth inhibition, most hits filed as inhibitors; further: potency means the concentration at half of the fitted maximal effect; nearly all actives have a fitted effect of over 55% in size
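Chicken DT40 Tdp1-/- cells stably complemented with human TDP1 were seeded at 400 cells/well in medium containing 20 nM camptothecin, exposed to pin-transferred compounds, and grown at 37 °C for at least 48 hr. Viability was read as ATP luminescence.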
TDP1 cell noCPT – qHTS for Inhibitors of human tyrosyl-DNA phosphodiesterase 1 (TDP1): qHTS in cells in absence of CPT | Potency, µM (titrated, usually from 46.2 µM), for inactives: at the top dose activity change, negative = growth inhibition, usual class: inhibitors | DT40 Tdp1-/- hTDP1 cells, no CPT, ATP luminescence, 48 h | AID 686978, 2013 | 15% of 420,000 active; further: potency means the concentration at half of the fitted maximal effect; nearly all actives have a fitted effect of over 55% in size
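DT40 Tdp1-/-;hTDP1 cells, no CPT (DMSO vehicle only), 400 cells/well; compounds pin-transferred; ≥48 hr, 37 °C; CellTiter-Glo 30 min RT dark, luminescence read.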
HT1080 IDH1KD tx – HT-1080 IDH1 knockdown cell toxicity (counter line) | HT-1080 IDH1 knockdown viability, ATP luminescence, 48 h | Potency, µM (top dose mostly 46.1 µM), for inactives: top-dose activity, negative = toxicity, hits mostly cytotoxic | 2% of 360,000 active | AID 686971;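 further: potency means the concentration at half of the fitted maximal effect; 0% = DMSO wells and -100% = cell-free medium wells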
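IDH1KD HT-1080 cells, 750/well, RPMI + 5% FBS; compound pinned after 2 h settling; 48 h, 37 °C; CellTiter-Glo luminescence; % activity normalised to DMSO and no-cell wells; curves fitted, classed by r2 and efficacy.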
HT1080NT lethal – kills 2HG-producing HT-1080-NT fibrosarcoma cells; HT-1080-NT fibrosarcoma viability, CellTiter-Glo ATP luminescence, 48 h; Potency, µM (highest dose often 46.1 µM), without a hit: at the top dose activity, negative = less viability, actives largely listed as cytotoxic; 1.6% of 360,000 active; AID 686970;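 further: NT is the 2HG producing partner of a matched IDH1 knockdown line; potency means the concentration at half of the fitted maximal effect; 0% = DMSO-treated cells and -100% = media-only wells without cells; nearly all actives have a fitted effect of over 55% in size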
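A 48-hour cytotoxicity screen used HT-1080-NT cells plated 2 hours before compound delivery. ATP-based CellTiter-Glo luminescence measured viability, normalized to DMSO and no-cell controls.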
IL1B secr inh – blocks inflammasome-driven IL-1 beta release. THP-1 LPS/ATP IL-1B secretion, AlphaLISA, 16 h; stronger effect = lower value. activity change, % at 57.5 µM. 4.7% of 360,000 active. AID 743279; in the data active means activity change below about -50%; inconclusive means mostly about -30% to -49%
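THP-1 cells pretreated 1 hr with compounds (up to 57.5 uM final), then stimulated with LPS (250 ng/mL final) plus ATP (1.25 mM final); secreted IL-1B measured by AlphaLISA after 16 hr, decreased signal indicating inhibition.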
ELG1 DNA repair – ELG1-dependent DNA repair inhibition; 2.3% of 330,000 active; Potency, µM (series often up to 46.1 µM), without a hit: at the highest dose activity change, negative = inhibition, most hits filed as inhibitors; HEK293T ELG1-luciferase reporter, luminescence, 16 h; DNA damage induced by 5-fluorouridine; further: potency means the concentration at half of the fitted maximal effect; nearly all actives have a fitted effect of over 55% in size
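HEK293T cells expressing luciferase-tagged ELG1 (2,000/well) received 5-Fluorouridine plus compound or DMSO for 16 hr at 37 °C. Luciferase was read by ONE-Glo luminescence after 30 min at room temperature.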
* hit, by the source's call; ? = inconclusive; nt = no result given; [ ] = remark or other dose. Unless noted, the call rests on the fitted dose curve; in most records, active means well fitted curve in the direction sought with a large enough effect; inconclusive means small, poorly fitted or top-dose-only effect, or another doubt; inactive means no such curve, though single readings can be large; an effect the other way counts as inactive or inconclusive. Unless noted, on the % scale 0 is the no-effect control and ±100 the full control effect.

SMILES	DT40 TDP1 CPT	TDP1 cell noCPT	HT1080 IDH1KD tx	HT1080NT lethal	IL1B secr inh	ELG1 DNA repair
CCOCCn1c(CN2CCN(c3ccc(F)cc3)CC2)nc2c1c(=O)n(C)c(=O)n2C	13µM*	18.4µM*	-13.9%	-2.8%	34.7	?
O=[N+]([O-])c1cccc(C=Nc2cccc3ccccc23)c1O	-6.2%	-21.3%	-6.4%	-27.6%	9.7	0.0%
Cc1cc(-c2ccc(C(C)C)c(S(=O)(=O)N3CCN(c4ccccc4)CC3)c2)on1	2.59µM*	2.06µM*	1.84µM*	1.46µM*	30.7	?
O=c1[nH]c(C(F)(F)F)nc2ccc3ccccc3c12	6.6%	-18.9%	?	-17.3%	38.3	?
CSc1ccccc1NC(=S)N/N=C/c1cccn1Cc1ccc(F)cc1	?	23.1µM*	-18.1%	-10.0%	27.9	?
CC(=O)Nc1ccccc1-c1nc(CNC(=O)c2ccc(F)c(F)c2)c(C)o1	-6.2%	-10.6%	nt	nt	nt	nt
O=C(NCC(c1ccco1)N1CCCC1)c1cc(S(=O)(=O)N2CCOCC2)ccc1Cl (centres undefined)	-11.7%	-14.7%	-0.5%	-2.3%	-16.7	18.5%
Cc1ccccc1NC(=S)N/N=C/c1ccc(O)cc1O	10.3µM*	9.2µM*	10.3µM*	?	71.7	?
COc1cccc(NC(=O)C2CC2)c1	5.8µM*	-3.9%	10.3%	18.0%	-10.7	?
Cc1cc(OCC(=O)N[C@@H](CSCc2ccccc2)C(=O)O)c2c(C)c(C)c(=O)oc2c1	-9.6%	-0.4%	-3.6%	0.3%	6.4	-0.7%
Cc1c(/C=N\NC(=O)C2(C)CC2(Cl)Cl)cnn1C (centres undefined)	-12.5%	0.1%	0.5%	-0.7%	18.3	-14.2%
CCCCNC(=S)N(C)/N=C/c1ccc(OCc2ccc(C(=O)OC)cc2)c(OC)c1	?	14.6µM*	19.5%	12.8%	-2.1	?
Fc1ccccc1SCc1nnc(-c2ccccc2Br)o1	5.8µM*	25.9µM*	-2.7%	-2.9%	-17.5	?
Cc1c(N=Cc2cccnc2)c(=O)n(-c2ccccc2)n1C	-5.4%	-5.8%	14.5%	14.7%	19.7	4.8%
OC(c1ccc(F)cc1)c1nc(-c2cccc(C(F)(F)F)c2)cs1 (centres undefined)	?	?	?	?	-14.1	nt
CCc1ccc(/C(C)=N/Nc2cc(Cl)nc(C)n2)cc1	23.1µM*	?	?	?	-5.4	-14.7%
CCOC(=O)C1=CCC(c2ccc(Cl)cc2)N(S(=O)(=O)c2ccc(C)cc2)C1 (centres undefined)	23.1µM*	18.4µM*	-14.2%	-6.7%	14.4	nt
O=C(NCCCn1ccnc1)c1cc(-c2cccs2)on1	4.61µM*	4.61µM*	?	?	36.8	?
O=C(O)c1ccc(N/N=C/c2ccc(-c3ccc(Br)cc3)o2)cc1	?	?	23.1µM*	25.9µM*	32.1	?
CCS(=O)(=O)N1CCc2cc(C(=O)N3CCN(c4ccccc4)CC3)ccc21	16.4µM*	14.6µM*	nt	nt	nt	nt
CC(C)c1cccc(-c2ccc3c(c2)S(=O)(=O)c2cccc(C(=O)O)c2C3=O)c1	9.6%	-2.3%	2.6%	4.2%	3.5	19.8%
COc1ccc(-c2noc(N3CCC(C(=O)N4CCN(c5ccccc5OC)CC4)CC3)n2)cc1	10.3µM*	8.2µM*	nt	nt	nt	nt
CCOC(=O)c1cnc2c(ccc3ccccc32)c1Nc1ccc(OC)c(OC)c1	4.61µM*	4.61µM*	nt	nt	nt	nt

Source: PubChem
